Drawing on PubChem BioAssay AID1117319 (Southern Research Institute, 2015), this text covers inhibition for 61 molecules.

Values joined by “and” are separate entries in the source; they are usually repeats but may differ in a detail not shown here. Identical values can stand only once. Out of some 260,000 compounds screened, about 1,500 (0.58%) were called active. About 5% were inconclusive and are not listed. These entries were drawn from the full list. Measured potencies and affinities stand elsewhere. Unmarked numbers belong to inactive results.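 How the source made its calls: active means inhibition above a set limit at one or more doses, reproduced on every date tested; inconclusive means results disagree between test dates, or hit never tested in dose response; inactive means the rest.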

The assay deals with Virion infectivity factor (Human immunodeficiency virus type 1 group M subtype B (isolate BH10)) + Virion infectivity factor (Human immunodeficiency virus type 1 group M subtype B (isolate BRU/LAI)) + Virion infectivity factor (Human immunodeficiency virus type 1 group M subtype B (isolate PCV12)) + Virion infectivity factor (Human immunodeficiency virus type 1 group M subtype B (isolate HXB2)) + DNA dC->dU-editing enzyme APOBEC-3G (Homo sapiens) (UniProt P69720+P69721+P69722+P69723+Q9HC16). Description: HIV-1 Vif–A3G interaction blockers – biochemical, TR-FRET, GST-Vif 1-94, biotin-A3G peptide, dose response retest, primary screen (AID 1117319).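 Further: Vif residues 1-94 fused to GST binding biotinylated APOBEC3G peptide 110-148; 0% = full assay without inhibitor and 100% = GST in place of GST-Vif.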 Conditions: TR-FRET GST-Vif / biotin-A3G peptide binding; hits give high values. (TR-FRET usually uses a lanthanide donor and a delayed reading to cut background.)
As for `CCOc1ccc(CCNC(=O)C2CC=CCC2C(=O)OC(C)C)cc1OCC` (stereo unspecified), the inhibition is 0.89%. With `CCOc1ccc(CCNC(=O)C2CCN(S(=O)(=O)N3CCC(C)CC3)CC2)cc1OCC` the figure was -6.54%; with `CCOC(=O)c1[nH]c2cc(OC)c(OC)cc2c1NC(=O)CN1CCN(c2ccc(OC)cc2)C(C)C1` (stereo unspecified), 23%. Regarding `Cc1cc(C(=O)N/N=C/c2ccc(-c3cccc(Cl)c3)o2)n[nH]1`, the inhibition is -2.03%. As to `Cc1ccc(-c2cc(N)n(-c3ccccc3)n2)cc1`, the inhibition is -2.7%. As for `Cc1ccc(-c2cc(N)n(-c3ccc(C)cc3)n2)cc1`, the inhibition was -11.3%. With `CCOC(=O)c1ccc(N2C(=O)C3CC=C(C)CC3C2=O)cc1` (stereo unspecified), the inhibition is 24.6%. As for `Cc1ncc(CO)c(/C=N/NC(=O)c2cc(Br)ccc2O)c1O`, the inhibition is 11%. Take `COc1ccc(C(=O)N/N=C/c2c(CO)cnc(C)c2O)cc1`: the inhibition was 8.42%. For `O=C(N/N=C\c1cccnc1)c1ccccc1O`, the inhibition is -5.54%.

Turning to `O=C(N/N=C/c1cccnc1)c1ccccc1`, the inhibition is -11.7%. For the molecule `Cc1ccc(NC2=NCCCCC2)cc1`, the inhibition was 0.64%.

Consider `CCN(CC)C(=O)[C@H]1C[C@H](CC(=O)NC(C)(C)C)C(=O)N2CCc3c([nH]c4ccc(Cl)cc34)[C@]12C`, for which the inhibition is -8.68%. With `CNC(=O)CN(C1CCCCC1)S(=O)(=O)c1ccc(F)cc1`, the inhibition was -2.39%. With `Cn1cccc1Cc1nnc(SCC(=O)NCc2ccco2)n1CCc1ccccc1` the figure was 1.07%; with `Cn1cccc1/C=C1\CC(C(C)(C)C)C/C(=C\c2cccn2C)C1=O` (stereo unspecified), 1.11%; with `CC1C/C(=C/c2cccn2C)C(=O)/C(=C/c2cccn2C)C1` (stereo unspecified), 32.9%. With `O=C1/C(=C/c2ccccc2)SC(=S)N1N1C(=O)C2CC2C1=O` (stereo unspecified), the inhibition is -1.11%. For the molecule `CC(C)Cc1nnc(NC(=O)c2cccc(S(=O)(=O)N3CCN(C)CC3)c2)s1`, the inhibition is 3.22%. For `O=C(/C=C/c1ccccc1[N+](=O)[O-])OCC(=O)c1ccccc1`, the inhibition was -4.21%. As to `Cc1ccc(C(=O)CSc2nc3cccnc3n2C)cc1`, the inhibition is 6.72%.

Take `O=C(COc1cc(Cl)c(Cl)cc1Cl)NCCN1CCOCC1`: the inhibition is 8.15%. Take `Cc1nnc(NC(=O)CCC(=O)NCc2ccco2)s1`: the inhibition was 6.21%. In the case of `NC(=O)COC(=O)c1ccc(C(=O)C(=O)c2ccccc2)cc1` it was 4.49%. Turning to `NC(=O)COC(=O)c1ccc(-c2ccccc2)cc1`, the inhibition was -9.63%. Regarding `O=C(CSC(=S)N1CCOCC1)Nc1ncc2c(n1)CCCC2=O`, the inhibition is 1.41%.

As to `O=C(NCC(O)c1ccccc1)c1cccs1` (stereo unspecified), the inhibition was -7.1%. Take `Cc1sc(NC(=O)c2ccco2)c(CN2CCN(c3ccccn3)CC2)c1C`: the inhibition is 17.2%. With `O=C(O)c1cc(-c2ccc(/C=N/Nc3ccc([N+](=O)[O-])cn3)o2)ccc1Cl` the figure was 5.44%. Turning to `NC(=O)N/N=C/c1ccc(-c2ccc([N+](=O)[O-])cc2)o1`, the inhibition is 0.97%. `O=C(CCNC(=O)c1ccc([N+](=O)[O-])cc1)Nc1cc(Cl)ccc1N1CCOCC1`: the inhibition is -3.46%. On to `CC(=O)NC(=S)Nc1cc(C(=O)O)ccc1Cl`, for which the inhibition is -3.72%. With `CCCCC(=O)NC(=S)Nc1cc(C(=O)O)ccc1OC` the figure was 6.07%; with `CCCCC(c1nnnn1CCOC)N1CCN(C(=O)c2ccco2)CC1` (stereo unspecified), 32.8% and -5.2%; with `Cc1ccc(CN(C)C(=O)CN2C(=O)NC3(CCCc4ccccc43)C2=O)c(C)c1` (stereo unspecified), -3.76%. For `CN(C)C(=O)CSc1nnc(Cc2ccccc2)n1Cc1ccco1`, the inhibition was 7.45%.

On to `CC(C)CC(=O)Nc1ccccc1-c1nnn(CC(=O)N2CCc3ccccc3C2)n1`, for which the inhibition was 10.6%. Turning to `O=C(Nc1cccc(-c2nnn(CC(=O)N3CCc4ccccc4C3)n2)c1)C1CCC1`, the inhibition is -4.46%.

Take `CC(=O)NCCOc1cccc2ccccc12`: the inhibition was 4.94%. With `CC(=O)NN1C(=O)/C(=C\c2ccccc2)SC1=S`, the inhibition was 1.87%.

In the case of `CC(=O)NN1C(=O)/C(=C\c2ccc(Cl)cc2)SC1=S`, the inhibition was 7.42%. Regarding `CC(=O)NN1C(=O)/C(=C/c2ccc(C(C)C)cc2)SC1=S`, the inhibition was -3.47%.

For the molecule `CC(=O)NN1C(=O)/C(=C\c2ccc(C)cc2)SC1=S`, the inhibition is -1.41%. In the case of `O=C(c1nc(-c2ccccc2)n(-c2ccccc2)n1)N1CCCCCC1` it was 2.5%; in that of `O=C(NNC(=O)c1cc(Cl)ccc1O)c1cccc(S(=O)(=O)N2CCOCC2)c1`, 4.69%; in that of `COc1cccc(C(=O)NCc2ccc(N3CCN(C(=O)OC(C)(C)C)CC3)cc2)c1`, 4.61%. For the molecule `CCN(CC)c1ccc(C(=O)Nn2cnc3ccccc3c2=O)cc1`, the inhibition was -13%. In the case of `Cc1cc(-c2csc(N)n2)c(C)n1Cc1ccco1`, the inhibition was 20.6%. With `CCNc1nc(-c2cc(C)n(Cc3ccco3)c2C)cs1` the figure was 8.76%; with `Cc1ccccc1NS(=O)(=O)c1cc(C(=O)NCCSC2CCCCC2)ccc1C`, 4.25%. With `Cc1cc(C)c2c(=O)[nH]c(=O)n(Cc3ccccc3)c2n1`, the inhibition is 11.8%. On to `CCCCCCCCn1c2c(c(=N)c3ccccc31)CCC2`, for which the inhibition was 1.93%. As to `O=C1NC(=S)S/C1=C\c1cccc([N+](=O)[O-])c1`, the inhibition is 0.14%. Regarding `O=C1CN(/N=C/c2ccc([N+](=O)[O-])o2)C(=O)N1`, the inhibition was 6.04%. For the molecule `CCC1(C)Cc2ccccc2-c2nc(NCCCO)n(-c3ccccc3)c(=O)c21` (stereo unspecified), the inhibition was -4.2%. For the molecule `CC(C)COC(=O)Nc1nnc(SCCOc2ccccc2)s1`, the inhibition was -6.77%.

As to `O=C(c1cc2c(s1)-c1ccccc1OC2)N1CCN(c2ccccn2)CC1`, the inhibition is -16.4%. Take `CCOc1cc(C(=O)OCC(=O)Nc2cc(C)on2)cc(OCC)c1OCC`: the inhibition is -2.84%.

On to `Clc1ccc(OCc2nn3c(-c4ccccc4)nnc3s2)c(Cl)c1`, for which the inhibition is -0.95%.

Take `Clc1ccc(OCc2nn3c(-c4ccco4)nnc3s2)cc1`: the inhibition is 2%.

In the case of `COc1ccc(CN(C)C2CCCCC2)c(C)c1C`, the inhibition was -2.5%.

Usually inhibition stands for the change of the read-out against control, counted positive when it falls.
